# Assay results: PubChem BioAssay (NCI)
# About 83,000 compounds went through this panel and 20% of them were active in at least one assay; those are over-represented in the sample as a whole.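 Single-dose data. Exposure time 48 hours. Values below 10 considered active.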 Values without a mark were called inactive. The source made the active and inactive calls.
# Tested on: OVCAR-5 ovarian
# Experiment: NCI-60 one-dose screen, 48 h (100 = growth as untreated, 0 = no growth, -100 = all killed)
# Details: 10 µM
# Description: Growth inhibition of the OVCAR-5 human tumor cell line is measured as a screen for anti-cancer activity. Cells are grown in 96 well plates and exposed to the test compound for 48 hours. Compounds are tested at a single concentration, which is 10^-5 M for most compounds. The reported endpoint is percent growth (GI% or GIPRCNT), where numbers from 0 - 100% represent growth inhibition, and numbers from -100% - 0 represent cell death. For example, a value of 40 represents 60% growth inhibition. A value of 0 means no net growth occurred over the course of the experiment. A value of -40 indicates 40% of cells at the beginning of the experiment died by the end of the experiment. A value of -100 means all cells are dead at the end of the experiment.
# NCI-60 Human Tumor Cell Lines Screen was performed using the standard one-dose NCI protocol, which is described in more detail at https://dtp.cancer.gov/discovery_development/nci-60/default.htm.
# Compounds with GIPRCNT values below 10 were considered active. Activity score was based on GIPRCNT using the following formula: […]
# Score is 0 for GIPRCNT values of 100 or above, 50 for GIPRCNT values of 0, and 100 for GIPRCNT values of -100.
row,SMILES,growth
1,Cc1ccc(C(=O)NCCCNc2nc(Nc3ccc(N4CCN(C)CC4)cc3)nc3ccsc23)cc1,69.1%
2,O=C1CCC(N2Cc3c(NCc4ccc(-c5ccccc5)cc4)cccc3C2=O)C(=O)N1 (stereo not given),83.7%
3,O=C(c1ccc(O)cc1)C1[C@H](c2ccccc2Br)[C@@H](c2ccccc2)NC12C(=O)Nc1ccc(Br)cc12 (stereo not given in full),64.1%
4,Cn1cc(-c2cc(N)n3nc(-c4c[nH]c5ccc(Br)cc45)cc3n2)c2cc(Br)cnc21,-61.9% (active)
5,O=c1c2ccccc2nc(COc2ccccc2)n1/N=C/c1ccc(F)cc1,94.2%
6,Cc1cc(=O)oc2cc(OCCCCOc3ccc(/C=C/C(=O)Nc4ccc(F)c(Cl)c4)cc3)ccc12,101%
7,O=C(Nc1ccc(I)cc1)Nc1nc2ccc([N+](=O)[O-])cc2s1,-98.4% (active)
8,COc1cccc(COc2ccc(/C=C3\Oc4cc(O)ccc4C3=O)cc2)c1,77.6%
9,COc1ccc(-c2ccc(SCC(=O)Nc3ccc(C#N)cc3)nn2)cc1,101%
10,O/N=C(\CSc1nnc(-c2c[nH]c3ccccc23)n1-c1ccccc1)c1ccc(Br)cc1,-82.5% (active)
11,Cc1cccc2cc(-c3cc(-c4ccccc4)nc(=S)[nH]3)c(Cl)nc12,108%
12,CC1(c2ccccc2)NC(=O)N(CC(=O)Nc2ccc(C(=O)/C=C/c3ccc(Cl)cc3)cc2)C1=O (stereo not given),34.5%
13,O=C(c1ccccc1)n1ccc(-c2cc3cc(Br)ccc3oc2=O)n1,34.6%
14,COc1cc2c(cc1OC)/C(=C\c1sc(Nc3ccc(O)cc3)nc1O)C(C(=O)O)=N2,34.6%
15,N#Cc1c(NC(=O)c2ccc(C(F)(F)F)cc2)sc2c1CCC(O)=C2,82.8%
16,O=c1oc2ccc(-c3ccc(F)cc3F)cc2c(=O)n1-c1ccc(F)c(Cl)c1,-5.91% (active)
17,CN1CCc2c(sc3ncnc(N/N=C/c4cn(-c5ccccc5)nc4-c4ccc(Br)cc4)c23)C1,48.5%
18,COC[C@@H](CC(C)C)N=C1NC(=O)/C(=C/c2ccc3ncsc3c2)N1,-21.7% (active)
19,Cc1ccc(C(=O)Nc2ccc(-n3c(C)nc4c(cnn4-c4ccccc4)c3=O)cc2)cc1,86%
20,COc1ccc([C@H]2C(C(=O)c3ccc(Cl)cc3)C3(N[C@@H]2c2ccccc2)C(=O)Nc2ccc(Cl)cc23)cc1 (stereo not given in full),-23.4% (active)

row,SMILES,growth
1,Cc1ccc(C(C)C)cc1NC(=O)c1ccccc1N(C)C,86.6%
2,Cc1ccc(NCC(=O)Nn2c(COc3ccccc3)nc3ccccc3c2=O)cc1,92.3%
3,CN(C)c1ccc(/C=C/C(=O)c2ccc(NC(=O)CN3C(=O)NC(C)(c4ccccc4)C3=O)cc2)cc1 (stereo not given),86%
4,O=c1[nH]n(C(=S)N/N=C/c2ccc(F)cc2)c(=O)c2ccccc12,91.2%
5,COc1ccc(NC(=O)Cn2c(/C=C/c3ccc(N(C)C)cc3)nc3ccccc3c2=O)cc1,66.4%
6,COc1ccc(CN2[C@@H](C(=O)NCc3ccc(C(=O)NO)cc3)Cc3c([nH]c4ccccc34)[C@@H]2C)cc1,4.29% (active)
7,COc1cc(Cn2c(C(F)(F)F)cc3c(Cl)ncnc32)ccn1,93.7%
8,CC1=C(c2cc(-c3ccc(Cl)cc3)c(C#N)c(N)n2)C(c2ccccc2)NC(=S)N1 (stereo not given),93.5%
9,C=C1CCC2C3(C)COC(c4ccccc4F)OC3CCC2(C)C1C/C=C1/C(=O)OCC1O (stereo not given),-42.8% (active)
10,O=C1Nc2ccc(Cl)cc2/C1=C/c1ccc(OCc2ccc(Br)cc2F)cc1,70.6%
11,Cc1nn(-c2ccccc2)c2ncn(CC(=O)N/N=C/c3c[nH]c4ccccc34)c(=O)c12,103%
12,COc1cc2c3c(n(CCCNC(C)C)c(=O)c2cc1OC)-c1nc2c(cc1C3=O)OCO2,-93.2% (active)
13,Cc1cc(=O)oc2cc(OCCCCOc3ccc(/C=C/C(=O)Nc4cccc(Cl)c4)cc3)ccc12,82.1%
14,O=C(CNc1nc(-c2ccccc2)cs1)Nc1ccc([N+](=O)[O-])cc1,-39.6% (active)
15,CN1CCN(c2ccc(C(=O)/C=C/c3cc(Br)ccc3F)cc2)CC1,135%
16,Cn1cc(/C=N/Nc2ccnc3cc(Cl)ccc23)c2ccccc21,-90.5% (active)
17,COc1ccccc1[C@H]1C(C(=O)c2ccc(O)cc2)C2(N[C@@H]1c1ccccc1)C(=O)Nc1ccc(Br)cc12 (stereo not given in full),62.7%
18,COC[C@@H](CC(C)C)N=C1NC(=O)/C(=C/c2ccc3ncoc3c2)N1,-11.6% (active)
19,CC1CC(c2ccc(N(C)C)cc2)=NN1c1nc(O)c(C2=c3cc(Br)ccc3=NC2=O)s1 (stereo not given),123%
20,CN(C(=O)c1ccc(C(F)(F)F)cc1C(F)(F)F)c1sc2c(c1C#N)CCC(=O)C2,108%
